Structures can show the parent of a compound that is named as a salt. ± gives the standard deviation of the averaged measurements.
Experiments:
Experiment in all cases: cell viability (% of vehicle); higher = less cytotoxic
Conditions in all cases: 10 µM; 72 h
[1] = tested on: HCI01 (cells of a triple-negative basal-like breast cancer xenograft)
[2] = tested on: HCI03 (cells of an ER-positive luminal breast cancer xenograft)
[3] = tested on: HCI09 (cells of a triple-negative luminal androgen receptor type breast cancer xenograft)
[4] = tested on: HCI11 (cells of an ER-positive luminal breast cancer xenograft)
[5] = tested on: HCI13 (cells of an ER-positive luminal breast cancer xenograft)
[6] = tested on: HCI16 (cells of a triple-negative basal-like breast cancer xenograft)
[7] = tested on: UCD52 (cells of a triple-negative basal-like breast cancer xenograft)
[8] = tested on: WHIM2 (cells of a triple-negative basal-like breast cancer xenograft)
[9] = tested on: WHIM30 (cells of a triple-negative basal-like breast cancer xenograft)
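Also: PDX cells carrying CMV promoter-driven luciferase, viability read as total photon flux per second by IVIS imaging following D-luciferin, vehicle control 0.1% DMSO.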

SMILES | cell viability [1] | cell viability [2] | cell viability [3] | cell viability [4] | cell viability [5] | cell viability [6] | cell viability [7] | cell viability [8] | cell viability [9]
CN1C2=CC(=O)C(=NNC(N)=O)C=C2CC1S(=O)(=O)[O-].[Na+] (stereo not given) [Carbazochrome sodium sulfonate (AC-17)] | 99.8 ± 0.3 | 129 | 105.4 ± 0.44 | 94.6 | 81 ± 18 | 124 | 99 ± 19 | 99.4 ± 21 | 134 ± 9.7
CCN(CC)CCOCCOC(=O)C(CC)(CC)c1ccccc1.O=C(O)CC(O)(CC(=O)O)C(=O)O [Oxeladin Citrate] | 111.1 ± 1.1 | 92.7 | 143 ± 73 | 99.4 | 98.7 ± 22 | 122 | 84.9 ± 4.5 | 82.4 ± 24 | 119 ± 21
O=c1nc[nH]c2c1ncn2C1CCC(CO)O1 (stereo not given) [Didanosine] | 105.3 ± 0.26 | 139 | 95.4 ± 7 | 118 | 99.18 ± 0.8 | 90.8 | 96.8 ± 9.7 | 98.5 ± 22 | 90.6 ± 1.1
CC(C)OC(=O)C(C(=O)OC(C)C)=C1SC=CS1 [Malotilate] | 108 ± 12 | 84.3 | 90.2 ± 13 | 90.9 | 89.8 ± 3.1 | 75.5 | 89.5 ± 2.4 | 75.6 ± 17 | 97.9 ± 4
CCOC(=O)C1=C(C)NC(C)=C(C(=O)OC)C1c1cccc([N+](=O)[O-])c1 (stereo not given) [Nitrendipine] | 111 ± 10 | 123 | 93.6 ± 17 | 112 | 104 ± 0.32 | 90.2 | 80.15 ± 0.7 | 95.6 ± 22 | 97.2 ± 5.3
C=CC1=C(C(=O)O)N2C(=O)C(NC(=O)C(=NO)c3csc(N)n3)C2SC1 (stereo not given) [Cefdinir] | 96.2 ± 11 | 138 | 107 ± 6.3 | 120 | 130 ± 4.8 | 121 | 96.6 ± 12 | 98.1 ± 22 | 114 ± 8
CC1=NS(=O)(=O)c2cc(Cl)ccc2N1 [Diazoxide] | 92.6 ± 9.1 | 151 | 86.4 ± 17 | 98.1 | 99.6 ± 11 | 102 | 104 ± 2.7 | 95.9 ± 3.5 | 117 ± 3.8
C=CC[N+]1(C2CC3C4CCC5CC(O)C(N6CCOCC6)CC5(C)C4CCC3(C)C2OC(C)=O)CCCC1.[Br-] (stereo not given) [Rocuronium Bromide] | 100 ± 8.3 | 133 | 103 ± 3.9 | 102 | 115 ± 7.2 | 80.4 | 118 ± 8 | 99.8 ± 22 | 119 ± 7.7
Br.CN1CCCC1Cc1c[nH]c2ccc(CCS(=O)(=O)c3ccccc3)cc12 (stereo not given) [Eletriptan HBr] | 91.4 ± 17 | 108 | 80.12 ± 0.74 | 86.1 | 83.7 ± 7.3 | 113 | 87 ± 9.9 | 83.3 ± 4.5 | 163 ± 24
Cc1ncc([N+](=O)[O-])n1CC(O)CCl (stereo not given) [Ornidazole] | 94.9 ± 14 | 115 | 96 ± 7.9 | 83.2 | 111 ± 18 | 105 | 85.1 ± 4.3 | 88.1 ± 8.4 | 108 ± 10
CC(CN1CC(=O)NC(=O)C1)N1CC(=O)NC(=O)C1.Cl (stereo not given) [Dexrazoxane HCl (ICRF-187, ADR-529)] | 64.8 ± 50 | 134 | 107 ± 3.7 | 97.9 | 96.3 ± 1.9 | 84.2 | 96.1 ± 14 | 70.2 ± 19 | 114 ± 1.9
COc1nc(N)nc2c1ncn2C1OC(CO)C(O)C1O (stereo not given) [Nelarabine] | 127 ± 20 | 117 | 113 ± 0.87 | 95.9 | 86.3 ± 5.3 | 98.4 | 111 ± 21 | 96.7 ± 21 | 115 ± 17
CNNCc1ccc(C(=O)NC(C)C)cc1.Cl [Procarbazine HCl] | 93.5 ± 4.4 | 90.5 | 96.1 ± 13 | 99.7 | 104 ± 21 | 87.6 | 79.7 ± 13 | 98 ± 16 | 83.91 ± 0.74
C[N+](C)(C)CC(O)CC(=O)O.[Cl-] (racemic) [DL-Carnitine HCl] | 111 ± 35 | 112 | 120 ± 37 | 101 | 113 ± 5.4 | 147 | 102 ± 13 | 114 ± 25 | 132 ± 11
O=c1cc(O)c(Cl)c[nH]1 [Gimeracil] | 96.4 ± 1.7 | 131 | 94 ± 19 | 112 | 123 ± 14 | 91 | 87.8 ± 3.9 | 102 ± 15 | 101 ± 17
Cn1c(=O)cc(N2CCCC(N)C2)n(Cc2cc(F)ccc2C#N)c1=O (stereo not given) [Trelagliptin] | 111 ± 7 | 116 | 112 ± 6.1 | 111 | 104 ± 1.3 | 95.2 | 96.2 ± 11 | 96.8 ± 4.5 | 121 ± 13
COc1ccccc1OCC(O)CN1CCN(CC(=O)Nc2c(C)cccc2C)CC1 (stereo not given) [Ranolazine] | 136 ± 2.8 | 96.3 | 134 ± 75 | 103 | 120 ± 35 | 120 | 89.4 ± 19 | 109 ± 19 | 130 ± 17
COC1C(OC(N)=O)C(O)C(Oc2ccc3c(O)c(NC(=O)c4ccc([O-])c(CC=C(C)C)c4)c(=O)oc3c2C)OC1(C)C.[Na+] (stereo not given) [Novobiocin Sodium] | 126 ± 61 | 153 | 93.1 ± 5.1 | 75.6 | 140 ± 2.5 | 130 | 120 ± 16 | 130 ± 5.4 | 116 ± 15
Cl.N#Cc1ccc2[nH]cc(CCCCN3CCN(c4ccc5oc(C(N)=O)cc5c4)CC3)c2c1 [Vilazodone Hydrochloride] | 135 ± 3.5 | 103 | 104 ± 18 | 122 | 113 ± 6.7 | 166 | 111 ± 3.3 | 109 ± 20 | 112 ± 17
CN(C)CCc1c[nH]c2ccc(CC3COC(=O)N3)cc12 (stereo not given) [Zolmitriptan] | 86.8 ± 19 | 134 | 107 ± 11 | 96 | 119 ± 21 | 107 | 94.8 ± 8.3 | 86.6 ± 2.1 | 131 ± 11

SMILES | cell viability [1] | cell viability [2] | cell viability [3] | cell viability [4] | cell viability [5] | cell viability [6] | cell viability [7] | cell viability [8] | cell viability [9]
O=C(CCc1ccc(O)cc1)c1c(O)cc(O)cc1OC1OC(CO)C(O)C(O)C1O (stereo not given) [Phloridzin] | 104 ± 31 | 123 | 98.1 ± 10 | 97.7 | 106 ± 6.1 | 115 | 105 ± 4.7 | 96.2 ± 9.1 | 97.2 ± 7.4
CCC(C)C(=O)OC1CCC=C2C=CC(C)C(CCC3CC(O)CC(=O)O3)C21 (stereo not given) [Mevastatin] | 129 ± 20 | 119 | 87.8 ± 22 | 120 | 92.7 ± 24 | 132 | 54.2 ± 10 | 86.8 ± 15 | 136 ± 4.6
Cl.NC(N)=NC(=O)Cc1c(Cl)cccc1Cl [Guanfacine hydrochloride] | 117 ± 15 | 97.6 | 82.1 ± 9.4 | 86.2 | 107 ± 6.5 | 94.4 | 93.2 ± 6 | 102 ± 9.9 | 132 ± 19
COc1c2ccoc2cc2oc(=O)ccc12 [5-Methoxypsoralen] | 103 ± 24 | 142 | 93.1 ± 13 | 93.8 | 121 ± 3.1 | 109 | 85.2 ± 13 | 103 ± 3.7 | 93 ± 3.1
CN1C2CCCC1CC(NC(=O)c1nn(C)c3ccccc13)C2 (stereo not given) [Granisetron] | 112 ± 1.8 | 119 | 108 ± 9.4 | 81.8 | 108 ± 12 | 89.3 | 105 ± 4.6 | 110 ± 28 | 133 ± 31
CC(CN1c2ccccc2Sc2ccccc21)N(C)C (stereo not given) [Promethazine HCl] | 106 ± 15 | 90 | 75.8 ± 5.4 | 92.9 | 96.1 ± 3.6 | 107 | 73.3 ± 6.1 | 85 ± 17 | 114 ± 7.7
Cc1[nH]c(C=C2C(=O)Nc3ccccc32)c(C)c1CCC(=O)O [TSU-68 (SU6668,Orantinib)] | 79.2 ± 19 | 116 | 90.8 ± 25 | 106 | 60.8 ± 6.6 | 111 | 123 ± 18 | 60.9 ± 4.7 | 112 ± 13
CC1CCOC2Cn3cc(C(=O)NCc4ccc(F)cc4F)c(=O)c(O)c3C(=O)N12 (stereo not given) | 133 ± 25 | 110 | 139 ± 35 | 137 | 74.39 ± 0.7 | 124 | 139 ± 20 | 120 ± 15 | 176 ± 20
CC(C)Cc1ccc(C(C)C(=O)O)cc1 (stereo not given) [Ibuprofen] | 124 ± 28 | 115 | 110 ± 24 | 104 | 133 ± 7.1 | 90.2 | 88.9 ± 4.3 | 102 ± 13 | 104 ± 4.4
CN1CCN(c2nc(C3=C(c4c[nH]c5ccccc45)C(=O)NC3=O)c3ccccc3n2)CC1 [Sotrastaurin (AEB071)] | 134 ± 40 | 102 | 173 ± 34 | 136 | 109 ± 1.9 | 111 | 63.9 ± 1.5 | 195 ± 10 | 111 ± 6.1
C.CCN1CC(CCN2CCOCC2)C(c2ccccc2)(c2ccccc2)C1=O.O (stereo not given) [Doxapram HCl] | 102.9 ± 0.49 | 198 | 81.9 ± 14 | 101 | 91.2 ± 1.9 | 105 | 73.6 ± 5.6 | 82.8 ± 4.2 | 117 ± 11
CCc1cccc2c3c([nH]c12)C(CC)(CC(=O)O)OCC3 (stereo not given) [Etodolac] | 117 ± 23 | 104 | 98.8 ± 27 | 97.2 | 97.3 ± 8 | 96.8 | 79.2 ± 9.2 | 92.6 ± 19 | 86 ± 8.4
Cl.O=c1n(CCCN2CCN(c3cccc(Cl)c3)CC2)nc2ccccn12 [Trazodone HCl] | 112 ± 11 | 123 | 95.5 ± 16 | 101 | 104 ± 9.6 | 148 | 89.05 ± 0.23 | 105 ± 23 | 192 ± 16
CCCS(=O)c1ccc2nc(NC(=O)OC)[nH]c2c1 (stereo not given) [Albendazole Oxide] | 115 ± 11 | 144 | 110 ± 35 | 105 | 68.2 ± 9.5 | 106 | 103 ± 11 | 112 ± 34 | 141.6 ± 1.2
Cc1c(O)c(=O)ccn1C [Deferiprone] | 81 ± 3.5 | 102 | 83.6 ± 14 | 77.1 | 93 ± 5.8 | 102 | 85.8 ± 1.6 | 144 ± 12 | 89.2 ± 3.3
CC(=O)O.NC(N)=NN=Cc1c(Cl)cccc1Cl [Guanabenz Acetate] | 134 ± 24 | 122 | 83.5 ± 5.4 | 108 | 101 ± 12 | 158 | 76.9 ± 2.8 | 109 ± 16 | 110 ± 20
O=C([O-])c1ccccc1O.[Na+] [Sodium salicylate] | 96.1 ± 24 | 121 | 100 ± 7.2 | 91.4 | 107 ± 12 | 124 | 85.6 ± 3.5 | 89.1 ± 15 | 94.4 ± 3.4
CC(C)OC(=O)C(C)(C)Oc1ccc(C(=O)c2ccc(Cl)cc2)cc1 [Fenofibrate] | 108 ± 18 | 106 | 93.6 ± 4.2 | 92.1 | 87.5 ± 35 | 135 | 89.1 ± 14 | 109 ± 1.6 | 137 ± 9.3
Nc1ccc(S(=O)(=O)c2ccc(N)cc2)cc1 [Dapsone] | 114 ± 18 | 146 | 111 ± 3.1 | 116 | 118 ± 22 | 158 | 116 ± 4.3 | 115 ± 8.2 | 117 ± 10
CN(C)CC(c1ccc(O)cc1)C1(O)CCCCC1 (stereo not given) [Desvenlafaxine] | 84 ± 2.4 | 118 | 92.5 ± 18 | 80.5 | 90.1 ± 13 | 126 | 92.2 ± 9.2 | 79.9 ± 7.9 | 124 ± 7.7

Reference: the supplement of paper PMC6992640
